Assay results taken from PubChem BioAssay (NCI).
The panel holds about 83,000 compounds, 20% with a hit somewhere; the sample as a whole holds those more often.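 The endpoint reported here, percent growth, reads 100 for growth as untreated, 0 for no net growth and -100 for all cells dead.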 Unmarked numbers belong to inactive results. The source made the active and inactive calls. Rule for the calls: active = growth percent below 10; inactive = the rest.

Test system: HL-60(TB) leukemia
Assay: NCI-60 one-dose screen, 48 h (100 = growth as untreated, 0 = no growth, -100 = all killed)
Conditions: 10 µM unless noted

**Q.** With Cc1ccc2nc3nc4ccc[nH]c4cc3c2c1 as the compound, how does the growth read?
**A.** 124%

**Q.** For N#Cc1nc(-c2ccc(Cl)cc2)cc(-c2ccc(Nc3nc(N4CCCCC4)nc(N4CCCCC4)n3)cc2)c1N, which growth is on record?
**A.** 99.2%

**Q.** With CCCCCCCCCCC1OC(C)CC(C)O1 (stereo not drawn) as the compound, how does the growth read?
**A.** 92.9%

**Q.** For CCC(=O)Oc1ccc(/C=N/NC(N)=S)nc1, which growth is on record?
**A.** 19.9%

**Q.** Which growth does the source give for COC(=O)CNC(=O)[C@]12CCC(C)(C)C[C@H]1C1=CC[C@@H]3[C@@]4(C)Cc5c([nH]c6ccccc56)C(C)(C)[C@@H]4CC[C@@]3(C)[C@]1(C)CC2 here?
**A.** 76.9%

**Q.** COc1cc2c(cc1-c1c(C)noc1C)ncc1nc(C3CCC(F)(F)CC3)n([C@@H](C)COC(F)F)c12 was tested. Which growth did it give?
**A.** 18%

**Q.** Which growth does the source give for O=C(Nc1ccc(I)cc1)c1cc([N+](=O)[O-])ccc1O here?
**A.** 20.6%

**Q.** With c1ccc2c[n+](Cc3ccc4ccccc4n3)ccc2c1 as the compound, how does the growth read?
**A.** 74.3%

**Q.** COC1=C(OC)C(=O)C(SC/C=C(\C)CCCC(C)CCCC(C)CCCC(C)C)=CC1=O (stereo not drawn) was tested. Which growth did it give?
**A.** -36.3% (active)

**Q.** How did the growth turn out when COc1cc(C(=O)N/N=C/c2ccc(N(C)C)cc2)cc(OC)c1OC was run?
**A.** -20% (active)

**Q.** With O=C1c2cccc3cc([N+](=O)[O-])cc(c23)C(=O)N1CCN1CCCC1 as the compound, how does the growth read?
**A.** -54.1% (active)

**Q.** CC(=O)O[C@H]1CC[C@]2(C)[C@H]3C(=O)C=C4[C@@H]5C[C@](C)(C(=O)N6CCCNCC6)CC[C@]5(C)CC[C@@]4(C)[C@]3(C)CC[C@H]2C1(C)C was tested. Which growth did it give?
**A.** -61.9% (active)

**Q.** For COC(=O)[C@@H]1CCCN1C(=O)[C@@H]1CCCN1C(=O)[C@@H](Cc1c[nH]c2ccccc12)NC(=S)Nc1cc(C(F)(F)F)cc(C(F)(F)F)c1, which growth is on record?
**A.** 11.1%

**Q.** Which growth does the source give for COc1cc(-c2nn(C(=O)NS(=O)(=O)c3ccccc3)cc2-c2ccncc2)ccc1Cl here?
**A.** 98.1%

**Q.** How did the growth turn out when Clc1ccccc1/C=N\Nc1ccccn1 was run?
**A.** 98.1%

**Q.** C=C(C)[C@@H]1CC[C@]2(COC3CCCCO3)CC[C@]3(C)[C@H](CC[C@@H]4[C@@]5(C)C=C(C=O)C(=O)C(C)(C)[C@@H]5CC[C@]43C)[C@@H]12 (stereo partly drawn) was tested. Which growth did it give?
**A.** -25.8% (active)

**Q.** With COc1ccc(-n2nc(C)c3c(Nc4ccc(NC(=O)Nc5c(Cl)cccc5Cl)cc4)ncnc32)cc1 as the compound, how does the growth read?
**A.** 97.8%

**Q.** Which growth does the source give for CN1C(=O)N(C)C2C1NC(=S)N2/N=C/C=C/c1ccccc1[N+](=O)[O-] (stereo not drawn) here?
**A.** -34.9% (active)

**Q.** How did the growth turn out when O=C1c2cc3c(cc2-c2c1c1ccc(Cl)cc1c(=O)n2C[C@H](O)[C@@H](O)[C@H](O)CO)OCO3 was run?
**A.** -5.75% (active)

**Q.** For O=C1OCC2=C1C(c1cccc([N+](=O)[O-])c1)c1cc3c(cc1N2CCO)CCC3 (stereo not drawn), which growth is on record?
**A.** -26.9% (active)

**Q.** Which growth does the source give for CCOC(=S)Sc1ccc([N+](=O)[O-])cc1[N+](=O)[O-] here?
**A.** -25.6% (active)

**Q.** How did the growth turn out when CC1=CC(=O)c2cccc(NC3=NCCO3)c21 was run?
**A.** 100%

**Q.** O=C(Nc1ccccc1)Nc1ccccc1CNc1nc(Nc2ccc(OCCN3CCCC3)cc2)ncc1Cl was tested. Which growth did it give?
**A.** -31.2% (active)

**Q.** COc1ccc(-c2nn(-c3ccccc3)cc2/C=C/C(=O)NNC(=O)Nc2ccc(C)cc2)cc1 was tested. Which growth did it give?
**A.** 90.5%

**Q.** With NNc1ncnc2cccc(Cl)c12 as the compound, how does the growth read?
**A.** 99.9%

**Q.** CCCCCCCCCCCCCCCC1=NCC[N+]1(CCO)CCO was tested. Which growth did it give?
**A.** 44.9%

**Q.** C/C(=N\NC(=O)c1ccc(C(C)(C)C)cc1)c1ccc(O)cc1O was tested. Which growth did it give?
**A.** 9.36% (active)

**Q.** Which growth does the source give for C(=C\c1cn(-c2ccccc2)nc1-c1ccccc1)/c1nnc(-c2c[nH]c3ccccc23)o1 here?
**A.** 98.1%

**Q.** For CN(C)c1ccc(C(c2ccc(O)cc2)c2ccc(N(C)C)cc2)cc1, which growth is on record?
**A.** 87.1%

**Q.** CCOc1ccc(N2C(N)=NC(N)=NC2(C)C)cc1 was tested. Which growth did it give?
**A.** 16.4%

**Q.** OC[C@@H](O)C(O[C@@H]1O[C@H](CO)[C@H](O)[C@H](O)[C@H]1O)[C@H](O)[C@@H](O)CO (stereo partly drawn) was tested. Which growth did it give?
**A.** 94.9%

**Q.** With O=c1cc(-c2ccccc2)[nH]n1-c1nc2ccccc2[nH]1 as the compound, how does the growth read?
**A.** 11%

**Q.** Which growth does the source give for CCOC(=N)CC(=O)Nc1cccc(C)c1Cl here?
**A.** 111%

**Q.** COC(=O)[C@@H](Cc1c[nH]c2ccccc12)NC(=O)/C=C/c1ccccc1 was tested. Which growth did it give?
**A.** 0.51% (active)

**Q.** With Cc1cccc[n+]1CCC[n+]1ccccc1C as the compound, how does the growth read?
**A.** 86.4%

**Q.** Which growth does the source give for CN1C(N2CCN(S(=O)(=O)c3ccccc3)CC2)=NS(=O)(=O)c2ccccc21 here?
**A.** 116%

**Q.** With N=C(N)c1ccc(OCCCCCCCCCCOc2ccc(C(=N)N)cc2)cc1 as the compound, how does the growth read?
**A.** -70.1% (active)

**Q.** O=C1NC(=S)N[C@H]1CC(=O)n1cnc2ccccc21 was tested. Which growth did it give?
**A.** 109%
